# Assay results taken from the supplement of paper PMC8728848.
# This excerpt belongs to a sample that is enriched for the strongest signals.
# Legend:
# Assay in all cases: glycan array binding signal (z-score within array); higher = stronger binding
# Conditions in all cases: glycan notation: IUPAC condensed, linker removed
# GalNAc(b1-3)GlcNAc = target: GalNAc(b1-3)GlcNAc
# Method in brief: (§1)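 Arrays were curated from the Consortium for Functional Glycomics database, 3228 in total, and kept only where the protein sequence was available. Binding is expressed as a within-array Z-score. This score was averaged across arrays of the same protein sequence at different concentrations or buffers and across linkers, and negative values can be read as non-binding.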
# GalNAc6S(b1-4)GlcNAc = target: GalNAc6S(b1-4)GlcNAc
# Method in brief: as §1
# Glc(a1-6)Glc(a1-6)Glc = target: Glc(a1-6)Glc(a1-6)Glc
# Method in brief: as §1
# [1] = target: GlcNAc(a1-4)Gal(b1-4)GalNAc
# Method in brief: as §1
# [2] = target: GlcNAc(a1-4)Gal(b1-4)GlcNAc(b1-3)Gal(b1-4)GlcNAc
# Method in brief: as §1
# [3] = target: GlcNAc(a1-4)Gal(b1-4)GlcNAc(b1-3)Gal(b1-4)[Fuc(a1-3)]GlcNAc(b1-3)Gal(b1-4)[Fuc(a1-3)]GlcNAc
# Method in brief: as §1
# [4] = target: GlcNAc(b1-3)Gal(b1-4)GlcNAc(b1-2)[GlcNAc(b1-3)Gal(b1-4)GlcNAc(b1-6)]Man(a1-6)[GlcNAc(b1-3)Gal(b1-4)GlcNAc(b1-2)Man(a1-3)]Man(b1-4)GlcNAc(b1-4)GlcNAc
# Method in brief: as §1
# [5] = target: GlcNAc(b1-3)Gal(b1-4)GlcNAc(b1-3)Gal(b1-4)GlcNAc(b1-2)Man(a1-3)[GlcNAc(b1-3)Gal(b1-4)GlcNAc(b1-3)Gal(b1-4)GlcNAc(b1-2)Man(a1-6)]Man(b1-4)GlcNAc(b1-4)GlcNAc
# Method in brief: as §1
# [6] = target: GlcNAc(b1-3)Gal(b1-4)GlcNAc(b1-3)Gal(b1-4)GlcNAc(b1-2)[GlcNAc(b1-3)Gal(b1-4)GlcNAc(b1-3)Gal(b1-4)GlcNAc(b1-6)]Man(a1-6)[GlcNAc(b1-3)Gal(b1-4)GlcNAc(b1-3)Gal(b1-4)GlcNAc(b1-2)Man(a1-3)]Man(b1-4)GlcNAc(b1-4)[Fuc(a1-6)]GlcNAc
# Method in brief: as §1
# [7] = target: GlcNAc(b1-3)Gal(b1-4)GlcNAc(b1-3)Gal(b1-4)GlcNAc(b1-3)Gal(b1-4)GlcNAc(b1-2)[GlcNAc(b1-3)Gal(b1-4)GlcNAc(b1-3)Gal(b1-4)GlcNAc(b1-3)Gal(b1-4)GlcNAc(b1-6)]Man(a1-6)[GlcNAc(b1-3)Gal(b1-4)GlcNAc(b1-3)Gal(b1-4)GlcNAc(b1-3)Gal(b1-4)GlcNAc(b1-2)Man(a1-3)]Man(b1-4)GlcNAc(b1-4)[Fuc(a1-6)]GlcNAc
# Method in brief: as §1
# [8] = target: GlcNAc6S(b1-3)Gal(b1-4)GlcNAc
# Method in brief: as §1
# Kdn(a2-3)Gal(b1-3)GalNAc = target: Kdn(a2-3)Gal(b1-3)GalNAc
# Method in brief: as §1
# [9] = target: Man(a1-2)Man(a1-3)[Man(a1-2)Man(a1-6)]Man
# Method in brief: as §1
# Neu5Ac(a2-3)Gal(b1-4)Glc = target: Neu5Ac(a2-3)Gal(b1-4)Glc
# Method in brief: as §1
# [10] = target: Neu5Ac(a2-3)Gal(b1-4)GlcNAc(b1-2)Man(a1-3)[Neu5Ac(a2-3)Gal(b1-4)GlcNAc(b1-2)Man(a1-6)]Man(b1-4)GlcNAc(b1-4)[Fuc(a1-6)]GlcNAc
# Method in brief: as §1
# [11] = target: Neu5Ac(a2-3)Gal(b1-4)GlcNAc(b1-2)[Neu5Ac(a2-3)Gal(b1-4)GlcNAc(b1-4)]Man(a1-3)[GlcNAc(b1-4)][Neu5Ac(a2-3)Gal(b1-4)GlcNAc(b1-2)[Neu5Ac(a2-3)Gal(b1-4)GlcNAc(b1-6)]Man(a1-6)]Man(b1-4)GlcNAc(b1-4)GlcNAc
# Method in brief: as §1
# [12] = target: Neu5Ac(a2-3)Gal(b1-4)GlcNAc(b1-3)Gal(b1-4)GlcNAc(b1-3)Gal(b1-4)GlcNAc(b1-2)Man(a1-3)[Neu5Ac(a2-3)Gal(b1-4)GlcNAc(b1-3)Gal(b1-4)GlcNAc(b1-3)Gal(b1-4)GlcNAc(b1-2)Man(a1-6)]GalNAc
# Method in brief: as §1
# [13] = target: Neu5Ac(a2-3)Gal(b1-4)GlcNAc(b1-6)GalNAc
# Method in brief: as §1
# [14] = target: Neu5Ac(a2-3)Gal(b1-4)GlcNAc6S
# Method in brief: as §1
# [15] = target: Neu5Ac(a2-3)Gal(b1-4)[Fuc(a1-3)]GlcNAc(b1-2)Man
# Method in brief: as §1
# [16] = target: Neu5Ac(a2-6)Gal(b1-4)GlcNAc(b1-3)Gal(b1-4)GlcNAc(b1-2)Man(a1-3)[Neu5Ac(a2-6)Gal(b1-4)GlcNAc(b1-3)Gal(b1-4)GlcNAc(b1-2)Man(a1-6)]GalNAc
# Method in brief: as §1
# [17] = target: Neu5Ac(a2-6)Gal(b1-4)GlcNAc(b1-3)Gal(b1-4)GlcNAc(b1-3)Gal(b1-4)GlcNAc(b1-2)Man(a1-3)[Neu5Ac(a2-6)Gal(b1-4)GlcNAc(b1-3)Gal(b1-4)GlcNAc(b1-3)Gal(b1-4)GlcNAc(b1-2)Man(a1-6)]GalNAc
# Method in brief: as §1
# [18] = target: Neu5Ac(a2-6)Gal(b1-4)GlcNAc(b1-6)[Gal(b1-3)]GalNAc
# Method in brief: as §1
# [19] = target: Neu5Ac(a2-8)Neu5Ac(a2-3)[GalNAc(b1-4)]Gal(b1-4)Glc
# Method in brief: as §1
# [20] = target: Neu5Ac(a2-8)Neu5Ac(a2-8)Neu5Ac(a2-3)Gal(b1-4)Glc
# Method in brief: as §1
# [21] = target: Neu5Gc(a2-8)Neu5Ac(a2-3)Gal(b1-4)GlcNAc
# Method in brief: as §1
binder,measurement,setting,value
TIM1 (protein) ADGIQSVKVGGEAGPSVTLPCHYSGAVTSMCWNRGSCSLFTCQNGIVWTNGTHVTYRKDTRYKLLGDLSRRDVSLTIENTAVSDSGVYCCRVEHRGWFNDMKITVSLEIVPPHHHHHH,glycan array binding signal (z-score),GalNAc(b1-3)GlcNAc,-0.188
same,glycan array binding signal (z-score),GalNAc6S(b1-4)GlcNAc,-0.269
same,glycan array binding signal (z-score),Glc(a1-6)Glc(a1-6)Glc,-0.212
same,glycan array binding signal (z-score),[1],0.413
same,glycan array binding signal (z-score),[2],-0.125
same,glycan array binding signal (z-score),[3],2.32
same,glycan array binding signal (z-score),[4],1.97
same,glycan array binding signal (z-score),[5],5.59
same,glycan array binding signal (z-score),[6],1.97
same,glycan array binding signal (z-score),[7],1.02
same,glycan array binding signal (z-score),[8],-0.142
same,glycan array binding signal (z-score),Kdn(a2-3)Gal(b1-3)GalNAc,0.111
same,glycan array binding signal (z-score),[9],-0.292
same,glycan array binding signal (z-score),Neu5Ac(a2-3)Gal(b1-4)Glc,0.916
same,glycan array binding signal (z-score),[10],-0.132
same,glycan array binding signal (z-score),[11],-0.288
same,glycan array binding signal (z-score),[12],4.84
same,glycan array binding signal (z-score),[13],-0.189
same,glycan array binding signal (z-score),[14],-0.181
same,glycan array binding signal (z-score),[15],-0.204
same,glycan array binding signal (z-score),[16],1.3
same,glycan array binding signal (z-score),[17],5.74
same,glycan array binding signal (z-score),[18],-0.075
same,glycan array binding signal (z-score),[19],-0.183
same,glycan array binding signal (z-score),[20],-0.195
same,glycan array binding signal (z-score),[21],-0.137
